# ChEMBL document CHEMBL1961873, “Compounds: GSK PKIS; Assays: Nanosyn kinase panel” (2012)
# Columns and labels:
# [1] = molecular target: T1, Inhibitor of nuclear factor kappa-B kinase subunit epsilon (Homo sapiens) (UniProt Q14164); details: at 1 µM;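 further: reported values are averaged percent inhibition figures against human IKKε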
# T1 sequence (whole entry): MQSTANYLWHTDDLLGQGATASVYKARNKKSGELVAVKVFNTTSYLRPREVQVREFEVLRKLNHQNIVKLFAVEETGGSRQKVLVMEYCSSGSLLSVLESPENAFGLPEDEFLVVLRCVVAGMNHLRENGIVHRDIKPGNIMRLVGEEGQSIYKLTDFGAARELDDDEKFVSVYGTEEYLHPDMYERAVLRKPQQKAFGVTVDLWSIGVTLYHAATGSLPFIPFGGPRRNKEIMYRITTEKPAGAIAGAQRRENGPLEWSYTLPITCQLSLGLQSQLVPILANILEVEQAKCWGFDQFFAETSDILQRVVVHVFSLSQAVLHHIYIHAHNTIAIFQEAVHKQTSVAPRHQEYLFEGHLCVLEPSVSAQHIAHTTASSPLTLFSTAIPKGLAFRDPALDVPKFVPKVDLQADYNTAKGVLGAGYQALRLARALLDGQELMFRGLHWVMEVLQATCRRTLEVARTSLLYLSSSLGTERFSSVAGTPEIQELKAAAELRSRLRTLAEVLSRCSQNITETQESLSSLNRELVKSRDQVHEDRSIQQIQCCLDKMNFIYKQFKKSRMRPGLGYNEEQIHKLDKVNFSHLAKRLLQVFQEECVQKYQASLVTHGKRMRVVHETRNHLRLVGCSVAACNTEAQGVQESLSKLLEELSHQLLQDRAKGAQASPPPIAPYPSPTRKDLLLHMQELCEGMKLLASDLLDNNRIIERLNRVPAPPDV
# [2] = molecular target: T2, Serine/threonine-protein kinase Nek1 (Homo sapiens) (UniProt Q96PY6); details: at 0.1 µM
# T2 sequence (whole entry): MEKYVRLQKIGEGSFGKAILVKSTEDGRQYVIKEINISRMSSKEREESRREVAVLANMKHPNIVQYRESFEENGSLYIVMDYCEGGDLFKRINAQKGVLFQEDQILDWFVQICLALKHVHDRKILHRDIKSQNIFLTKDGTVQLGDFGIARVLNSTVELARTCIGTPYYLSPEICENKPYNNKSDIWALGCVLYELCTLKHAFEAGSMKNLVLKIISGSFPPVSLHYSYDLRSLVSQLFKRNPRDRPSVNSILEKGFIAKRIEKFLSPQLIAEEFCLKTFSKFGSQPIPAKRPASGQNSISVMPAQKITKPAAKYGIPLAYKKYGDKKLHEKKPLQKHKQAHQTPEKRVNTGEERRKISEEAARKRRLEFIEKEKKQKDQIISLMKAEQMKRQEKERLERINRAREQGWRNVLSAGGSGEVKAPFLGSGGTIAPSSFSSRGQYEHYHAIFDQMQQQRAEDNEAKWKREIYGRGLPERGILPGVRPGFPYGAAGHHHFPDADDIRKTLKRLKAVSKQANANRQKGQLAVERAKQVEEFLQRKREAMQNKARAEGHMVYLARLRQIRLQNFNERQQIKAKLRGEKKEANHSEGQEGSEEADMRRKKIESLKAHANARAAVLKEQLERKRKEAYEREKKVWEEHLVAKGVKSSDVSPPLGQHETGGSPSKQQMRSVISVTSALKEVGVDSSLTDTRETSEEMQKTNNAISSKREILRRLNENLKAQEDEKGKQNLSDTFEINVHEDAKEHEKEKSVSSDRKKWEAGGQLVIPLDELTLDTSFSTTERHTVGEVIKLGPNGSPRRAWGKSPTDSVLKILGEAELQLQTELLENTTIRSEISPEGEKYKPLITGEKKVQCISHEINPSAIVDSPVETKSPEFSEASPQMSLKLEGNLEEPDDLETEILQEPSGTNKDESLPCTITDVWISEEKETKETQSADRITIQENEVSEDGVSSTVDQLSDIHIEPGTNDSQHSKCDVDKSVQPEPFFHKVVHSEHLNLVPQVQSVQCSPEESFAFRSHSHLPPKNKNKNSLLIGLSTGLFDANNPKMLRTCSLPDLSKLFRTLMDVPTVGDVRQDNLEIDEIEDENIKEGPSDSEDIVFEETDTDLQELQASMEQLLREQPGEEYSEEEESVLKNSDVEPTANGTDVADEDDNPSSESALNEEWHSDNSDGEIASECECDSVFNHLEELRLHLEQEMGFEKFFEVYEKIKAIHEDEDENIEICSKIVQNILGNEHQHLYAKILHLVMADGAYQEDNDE
# [3] = molecular target: T2, Serine/threonine-protein kinase Nek1 (Homo sapiens); details: at 1 µM
# [4] = molecular target: T3, Serine/threonine-protein kinase Nek2 (Homo sapiens) (UniProt P51955); details: at 0.1 µM
# T3 sequence (whole entry): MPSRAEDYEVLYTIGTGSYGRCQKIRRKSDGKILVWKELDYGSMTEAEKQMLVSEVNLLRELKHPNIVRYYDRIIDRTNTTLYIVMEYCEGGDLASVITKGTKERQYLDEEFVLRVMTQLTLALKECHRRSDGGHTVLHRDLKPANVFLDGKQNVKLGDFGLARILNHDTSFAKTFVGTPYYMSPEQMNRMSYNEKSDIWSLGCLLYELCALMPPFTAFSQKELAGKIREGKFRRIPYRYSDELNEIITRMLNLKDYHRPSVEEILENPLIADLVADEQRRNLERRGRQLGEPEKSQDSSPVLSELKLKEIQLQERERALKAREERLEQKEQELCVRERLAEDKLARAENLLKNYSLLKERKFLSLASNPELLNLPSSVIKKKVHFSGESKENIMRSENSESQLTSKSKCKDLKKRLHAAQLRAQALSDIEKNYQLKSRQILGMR
# [5] = molecular target: T3, Serine/threonine-protein kinase Nek2 (Homo sapiens); details: at 1 µM
# [6] = molecular target: Serine/threonine-protein kinase Nek6 (Homo sapiens) (UniProt Q9HC98); details: at 0.1 µM
# [7] = molecular target: Serine/threonine-protein kinase Nek6 (Homo sapiens) (UniProt Q9HC98); details: at 1 µM
# [8] = molecular target: Serine/threonine-protein kinase Nek7 (Homo sapiens) (UniProt Q8TDX7); details: at 0.1 µM
# [9] = molecular target: Serine/threonine-protein kinase Nek7 (Homo sapiens) (UniProt Q8TDX7); details: at 1 µM
# [10] = molecular target: T4, Serine/threonine-protein kinase Nek9 (Homo sapiens) (UniProt Q8TD19); details: at 0.1 µM
# T4 sequence (whole entry): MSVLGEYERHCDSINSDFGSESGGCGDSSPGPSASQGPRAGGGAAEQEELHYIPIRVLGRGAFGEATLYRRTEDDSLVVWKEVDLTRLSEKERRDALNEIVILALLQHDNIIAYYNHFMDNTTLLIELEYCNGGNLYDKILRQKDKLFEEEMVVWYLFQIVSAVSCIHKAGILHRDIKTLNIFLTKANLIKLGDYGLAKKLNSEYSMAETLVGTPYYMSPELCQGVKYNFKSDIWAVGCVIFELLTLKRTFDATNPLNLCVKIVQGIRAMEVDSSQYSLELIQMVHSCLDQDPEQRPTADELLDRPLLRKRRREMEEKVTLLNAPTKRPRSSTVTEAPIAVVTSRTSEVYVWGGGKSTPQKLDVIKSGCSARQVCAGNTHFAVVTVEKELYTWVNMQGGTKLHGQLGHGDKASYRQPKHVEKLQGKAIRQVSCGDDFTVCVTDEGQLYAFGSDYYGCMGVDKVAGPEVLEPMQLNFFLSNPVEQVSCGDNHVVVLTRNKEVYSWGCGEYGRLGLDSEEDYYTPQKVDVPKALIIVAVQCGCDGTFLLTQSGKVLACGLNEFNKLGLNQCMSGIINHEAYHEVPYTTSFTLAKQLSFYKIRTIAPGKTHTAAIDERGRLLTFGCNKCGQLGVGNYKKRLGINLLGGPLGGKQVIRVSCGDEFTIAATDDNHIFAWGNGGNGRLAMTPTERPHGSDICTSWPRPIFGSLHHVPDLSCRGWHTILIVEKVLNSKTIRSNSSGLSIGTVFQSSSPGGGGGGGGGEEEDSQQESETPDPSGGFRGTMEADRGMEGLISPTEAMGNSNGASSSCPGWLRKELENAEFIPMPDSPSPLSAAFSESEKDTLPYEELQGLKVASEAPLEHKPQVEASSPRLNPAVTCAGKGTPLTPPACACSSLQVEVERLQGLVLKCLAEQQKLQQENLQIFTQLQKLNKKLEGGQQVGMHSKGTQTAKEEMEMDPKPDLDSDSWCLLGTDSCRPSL
# [11] = molecular target: T4, Serine/threonine-protein kinase Nek9 (Homo sapiens); details: at 1 µM
# [12] = molecular target: Serine/threonine-protein kinase PLK1 (Homo sapiens) (UniProt P53350); details: at 0.1 µM
# [13] = molecular target: Serine/threonine-protein kinase PLK1 (Homo sapiens) (UniProt P53350); details: at 1 µM
# [14] = molecular target: T5, Dual specificity protein kinase TTK (Homo sapiens) (UniProt P33981); details: at 0.1 µM
# T5 sequence (whole entry): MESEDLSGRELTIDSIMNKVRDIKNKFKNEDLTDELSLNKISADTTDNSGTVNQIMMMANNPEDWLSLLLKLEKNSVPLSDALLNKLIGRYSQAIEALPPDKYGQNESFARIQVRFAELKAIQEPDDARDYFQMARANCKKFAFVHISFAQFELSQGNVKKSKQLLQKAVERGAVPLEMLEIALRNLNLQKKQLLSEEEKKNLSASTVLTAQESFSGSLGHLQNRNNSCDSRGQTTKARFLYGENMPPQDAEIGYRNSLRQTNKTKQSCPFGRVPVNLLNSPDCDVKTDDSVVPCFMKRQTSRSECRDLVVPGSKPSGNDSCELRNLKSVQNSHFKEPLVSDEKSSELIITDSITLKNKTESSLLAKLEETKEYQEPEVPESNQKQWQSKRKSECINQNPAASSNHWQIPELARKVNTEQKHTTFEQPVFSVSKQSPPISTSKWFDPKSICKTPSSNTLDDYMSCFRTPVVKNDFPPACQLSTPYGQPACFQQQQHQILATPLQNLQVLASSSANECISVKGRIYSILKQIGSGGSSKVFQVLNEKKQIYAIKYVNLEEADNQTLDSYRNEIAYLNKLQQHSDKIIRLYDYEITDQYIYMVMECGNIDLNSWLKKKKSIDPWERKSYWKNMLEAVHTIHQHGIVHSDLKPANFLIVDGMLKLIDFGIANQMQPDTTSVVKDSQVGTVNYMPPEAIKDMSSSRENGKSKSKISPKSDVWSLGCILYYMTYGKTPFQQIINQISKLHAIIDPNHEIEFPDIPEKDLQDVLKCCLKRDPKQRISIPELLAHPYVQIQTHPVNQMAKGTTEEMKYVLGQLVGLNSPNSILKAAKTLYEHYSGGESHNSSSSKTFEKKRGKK
# [15] = system: T6, Receptor-type tyrosine-protein kinase FLT3 (Homo sapiens), P36888 [D835Y]; details: at 1 µM
# T6 sequence (whole entry): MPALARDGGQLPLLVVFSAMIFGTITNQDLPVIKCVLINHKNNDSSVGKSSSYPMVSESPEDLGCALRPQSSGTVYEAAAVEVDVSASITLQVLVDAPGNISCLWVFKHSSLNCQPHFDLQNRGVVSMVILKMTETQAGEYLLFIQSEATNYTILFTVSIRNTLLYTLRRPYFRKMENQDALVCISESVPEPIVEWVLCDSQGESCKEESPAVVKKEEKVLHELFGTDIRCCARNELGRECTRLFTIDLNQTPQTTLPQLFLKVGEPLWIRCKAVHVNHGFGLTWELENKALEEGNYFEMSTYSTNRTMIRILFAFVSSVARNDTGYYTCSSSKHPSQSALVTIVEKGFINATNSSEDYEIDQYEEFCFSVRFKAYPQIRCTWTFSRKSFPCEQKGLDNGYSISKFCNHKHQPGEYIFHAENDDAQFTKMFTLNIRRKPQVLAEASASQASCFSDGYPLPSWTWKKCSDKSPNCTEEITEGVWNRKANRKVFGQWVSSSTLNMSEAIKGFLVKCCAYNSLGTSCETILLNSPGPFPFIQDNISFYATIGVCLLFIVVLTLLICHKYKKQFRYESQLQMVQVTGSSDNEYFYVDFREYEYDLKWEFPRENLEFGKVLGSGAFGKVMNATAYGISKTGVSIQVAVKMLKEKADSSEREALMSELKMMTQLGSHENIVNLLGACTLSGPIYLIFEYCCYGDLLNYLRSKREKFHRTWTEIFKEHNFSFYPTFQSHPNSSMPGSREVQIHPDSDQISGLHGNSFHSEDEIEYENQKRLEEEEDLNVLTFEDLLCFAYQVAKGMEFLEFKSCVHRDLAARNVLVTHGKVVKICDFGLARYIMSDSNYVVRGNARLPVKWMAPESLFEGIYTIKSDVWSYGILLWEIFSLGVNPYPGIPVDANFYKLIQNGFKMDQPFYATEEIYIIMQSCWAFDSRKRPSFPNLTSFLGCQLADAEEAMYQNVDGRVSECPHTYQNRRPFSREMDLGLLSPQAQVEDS
# [16] = molecular target: Vascular endothelial growth factor receptor 3 (Homo sapiens) (UniProt P35916); details: at 0.1 µM
# [17] = molecular target: Vascular endothelial growth factor receptor 3 (Homo sapiens) (UniProt P35916); details: at 1 µM
# [18] = molecular target: Macrophage colony-stimulating factor 1 receptor (Homo sapiens) (UniProt P07333); details: at 0.1 µM
# [19] = molecular target: Macrophage colony-stimulating factor 1 receptor (Homo sapiens) (UniProt P07333); details: at 1 µM
# [20] = molecular target: Tyrosine-protein kinase Fyn (Homo sapiens) (UniProt P06241); details: at 0.1 µM
# Sequence of Tyrosine-protein kinase Fyn (Homo sapiens) (P06241 2-537 limits assumed): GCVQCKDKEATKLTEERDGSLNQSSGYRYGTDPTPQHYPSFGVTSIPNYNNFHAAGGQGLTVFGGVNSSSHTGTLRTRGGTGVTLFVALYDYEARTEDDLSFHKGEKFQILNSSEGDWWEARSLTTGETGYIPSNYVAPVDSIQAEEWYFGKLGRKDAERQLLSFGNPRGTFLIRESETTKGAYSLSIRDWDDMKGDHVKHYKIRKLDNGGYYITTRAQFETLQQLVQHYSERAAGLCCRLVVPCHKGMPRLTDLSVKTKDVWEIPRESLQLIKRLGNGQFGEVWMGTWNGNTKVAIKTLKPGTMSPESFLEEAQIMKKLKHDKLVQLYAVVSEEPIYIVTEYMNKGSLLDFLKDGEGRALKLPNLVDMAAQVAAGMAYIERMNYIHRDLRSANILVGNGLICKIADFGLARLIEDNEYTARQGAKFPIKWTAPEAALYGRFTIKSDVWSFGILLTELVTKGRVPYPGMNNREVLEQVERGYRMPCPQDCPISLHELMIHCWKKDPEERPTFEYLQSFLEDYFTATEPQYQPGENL
# Sequence of Vascular endothelial growth factor receptor 3 (Homo sapiens) (P35916 whole entry): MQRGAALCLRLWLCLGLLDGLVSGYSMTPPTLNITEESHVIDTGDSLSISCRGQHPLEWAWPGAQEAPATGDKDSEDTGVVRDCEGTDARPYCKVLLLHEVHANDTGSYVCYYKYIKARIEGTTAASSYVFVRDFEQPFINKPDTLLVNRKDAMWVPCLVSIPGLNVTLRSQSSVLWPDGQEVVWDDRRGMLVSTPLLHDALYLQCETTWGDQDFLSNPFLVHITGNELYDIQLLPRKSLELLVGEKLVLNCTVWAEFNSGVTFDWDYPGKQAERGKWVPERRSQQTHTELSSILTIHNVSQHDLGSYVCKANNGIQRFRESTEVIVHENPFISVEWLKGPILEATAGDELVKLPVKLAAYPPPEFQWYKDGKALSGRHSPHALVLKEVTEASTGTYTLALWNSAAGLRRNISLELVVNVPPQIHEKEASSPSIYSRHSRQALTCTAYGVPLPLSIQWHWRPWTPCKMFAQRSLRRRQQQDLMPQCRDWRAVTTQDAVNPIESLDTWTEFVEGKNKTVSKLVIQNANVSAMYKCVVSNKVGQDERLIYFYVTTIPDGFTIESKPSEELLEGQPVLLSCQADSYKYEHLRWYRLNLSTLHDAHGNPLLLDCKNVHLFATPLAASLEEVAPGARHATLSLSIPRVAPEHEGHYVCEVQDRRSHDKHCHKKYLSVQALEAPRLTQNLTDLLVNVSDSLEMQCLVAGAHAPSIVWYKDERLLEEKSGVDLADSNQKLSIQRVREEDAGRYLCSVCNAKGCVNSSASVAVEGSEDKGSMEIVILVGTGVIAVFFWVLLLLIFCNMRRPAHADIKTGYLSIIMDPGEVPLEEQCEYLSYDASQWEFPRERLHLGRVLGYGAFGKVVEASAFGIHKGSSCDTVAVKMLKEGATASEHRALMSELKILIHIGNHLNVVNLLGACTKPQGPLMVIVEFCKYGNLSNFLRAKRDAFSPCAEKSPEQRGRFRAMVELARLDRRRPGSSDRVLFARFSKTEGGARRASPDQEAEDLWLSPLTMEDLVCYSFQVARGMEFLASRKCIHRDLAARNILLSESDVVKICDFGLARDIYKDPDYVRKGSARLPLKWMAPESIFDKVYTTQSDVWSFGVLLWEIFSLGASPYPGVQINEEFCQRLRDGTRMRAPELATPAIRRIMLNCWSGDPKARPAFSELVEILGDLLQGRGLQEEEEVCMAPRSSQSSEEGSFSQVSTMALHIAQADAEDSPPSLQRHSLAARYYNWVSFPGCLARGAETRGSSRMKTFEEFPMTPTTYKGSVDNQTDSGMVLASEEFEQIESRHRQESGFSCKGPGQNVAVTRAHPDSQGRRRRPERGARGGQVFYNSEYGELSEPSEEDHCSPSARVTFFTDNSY
# Sequence of Serine/threonine-protein kinase Nek6 (Homo sapiens) (Q9HC98 whole entry): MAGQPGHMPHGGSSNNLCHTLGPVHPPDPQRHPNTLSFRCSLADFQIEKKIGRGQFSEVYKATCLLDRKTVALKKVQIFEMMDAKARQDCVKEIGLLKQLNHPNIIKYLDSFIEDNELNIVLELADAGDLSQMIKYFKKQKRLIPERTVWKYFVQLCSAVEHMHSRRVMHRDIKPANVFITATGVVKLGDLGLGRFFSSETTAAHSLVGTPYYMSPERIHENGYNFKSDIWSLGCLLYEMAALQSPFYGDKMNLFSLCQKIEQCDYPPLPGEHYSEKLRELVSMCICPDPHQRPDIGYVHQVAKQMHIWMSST
# Sequence of Serine/threonine-protein kinase PLK1 (Homo sapiens) (P53350 whole entry): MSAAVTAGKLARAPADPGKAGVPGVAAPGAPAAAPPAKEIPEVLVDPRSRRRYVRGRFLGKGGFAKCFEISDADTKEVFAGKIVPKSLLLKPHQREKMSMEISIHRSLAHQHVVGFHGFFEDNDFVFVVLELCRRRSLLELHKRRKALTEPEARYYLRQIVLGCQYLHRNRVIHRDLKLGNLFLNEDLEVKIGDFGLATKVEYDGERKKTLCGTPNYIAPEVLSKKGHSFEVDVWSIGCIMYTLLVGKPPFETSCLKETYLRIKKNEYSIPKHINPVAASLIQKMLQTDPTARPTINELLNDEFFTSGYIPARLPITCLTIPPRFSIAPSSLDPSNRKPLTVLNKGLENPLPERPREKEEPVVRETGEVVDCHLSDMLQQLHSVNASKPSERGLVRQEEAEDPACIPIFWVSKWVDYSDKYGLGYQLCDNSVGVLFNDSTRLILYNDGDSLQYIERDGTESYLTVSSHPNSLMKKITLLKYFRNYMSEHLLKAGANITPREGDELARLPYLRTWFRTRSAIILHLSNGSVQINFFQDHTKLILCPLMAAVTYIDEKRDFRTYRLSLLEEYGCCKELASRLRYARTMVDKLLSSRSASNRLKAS
# Sequence of Macrophage colony-stimulating factor 1 receptor (Homo sapiens) (P07333 whole entry): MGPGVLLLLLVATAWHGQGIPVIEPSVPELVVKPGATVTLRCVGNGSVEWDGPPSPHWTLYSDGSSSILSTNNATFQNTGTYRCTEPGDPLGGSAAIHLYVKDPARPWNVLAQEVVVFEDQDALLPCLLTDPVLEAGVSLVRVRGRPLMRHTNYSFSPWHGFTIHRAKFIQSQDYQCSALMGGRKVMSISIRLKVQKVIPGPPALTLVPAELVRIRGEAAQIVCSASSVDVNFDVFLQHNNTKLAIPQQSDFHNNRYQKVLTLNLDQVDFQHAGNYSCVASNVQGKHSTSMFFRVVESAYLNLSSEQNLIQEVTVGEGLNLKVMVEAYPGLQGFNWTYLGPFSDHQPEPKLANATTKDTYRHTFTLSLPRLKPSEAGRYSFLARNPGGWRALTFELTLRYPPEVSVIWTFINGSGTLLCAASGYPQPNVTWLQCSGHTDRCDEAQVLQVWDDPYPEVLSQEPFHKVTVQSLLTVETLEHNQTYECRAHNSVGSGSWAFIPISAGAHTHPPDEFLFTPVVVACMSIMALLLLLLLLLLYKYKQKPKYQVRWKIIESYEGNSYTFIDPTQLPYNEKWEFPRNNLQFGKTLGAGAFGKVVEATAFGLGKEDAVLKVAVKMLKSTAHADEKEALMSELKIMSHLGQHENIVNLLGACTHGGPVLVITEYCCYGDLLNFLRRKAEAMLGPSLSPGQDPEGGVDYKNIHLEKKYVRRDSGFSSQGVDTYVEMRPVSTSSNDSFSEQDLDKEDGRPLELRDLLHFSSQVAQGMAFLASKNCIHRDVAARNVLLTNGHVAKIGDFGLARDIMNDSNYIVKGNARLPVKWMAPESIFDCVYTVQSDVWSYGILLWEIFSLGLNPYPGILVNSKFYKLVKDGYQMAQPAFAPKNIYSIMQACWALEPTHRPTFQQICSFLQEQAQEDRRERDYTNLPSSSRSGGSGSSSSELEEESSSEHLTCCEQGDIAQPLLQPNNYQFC
# Sequence of Serine/threonine-protein kinase Nek7 (Homo sapiens) (Q8TDX7 whole entry, looked up): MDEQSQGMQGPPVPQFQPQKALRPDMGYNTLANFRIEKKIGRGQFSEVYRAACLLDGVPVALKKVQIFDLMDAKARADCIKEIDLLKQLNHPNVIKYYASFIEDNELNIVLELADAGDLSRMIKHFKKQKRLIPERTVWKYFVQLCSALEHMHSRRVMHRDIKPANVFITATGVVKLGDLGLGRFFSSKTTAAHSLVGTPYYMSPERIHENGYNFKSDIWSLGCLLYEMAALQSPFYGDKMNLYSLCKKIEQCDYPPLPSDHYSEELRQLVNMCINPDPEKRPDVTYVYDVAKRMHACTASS
Structure (SMILES),inhibition [1] [%],inhibition [2] [%],inhibition [3] [%],inhibition [4] [%],inhibition [5] [%],inhibition [6] [%],inhibition [7] [%],inhibition [8] [%],inhibition [9] [%],inhibition [10] [%],inhibition [11] [%],inhibition [12] [%],inhibition [13] [%],inhibition [14] [%],inhibition [15] [%],inhibition [16] [%],inhibition [17] [%],inhibition [18] [%],inhibition [19] [%],inhibition [20] [%]
COC(=O)Nc1nc2ccc(S(=O)(=O)c3ccc(NC(=O)Nc4cc(C(F)(F)F)ccc4F)cc3)cc2[nH]1,4.2,2.08,1.85,3.76,4.26,4.42,-3.58,2.46,2.19,2.21,7.16,3.83,2.15,5.04,7.26,0.23,0.36,-1.07,2.06,1.02
CCN1CCC(CC(=O)Nc2n[nH]c3nnc(-c4cccc(F)c4F)cc23)CC1,4.56,1.55,1.21,2.78,1.49,2.04,2.93,2.55,1.27,0.14,-3.93,2.14,-0.76,4.15,-2.23,1.01,1.82,-1.12,5.72,-0.21
